Here are results for 33 molecules from PubChem BioAssay (NCI).

Structures are written as SMILES. This is part of a sample that, as a whole, favours compounds with a hit. Of some 79,000 tested, about 15% had one in any assay. The source made the active and inactive calls. Cut-off read from the data, not from the text of the source: active = growth inhibition above about 70%; inactive = the rest.

This experiment can be described thus: NCI Yeast Anticancer Drug Screen. Data for the rad18 strain (AID 177). To be noted: S. cerevisiae rad18 mutant growth inhibition; at 100.0 µM; hits give high values. The gist of the method: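 Inhibition values reflect reduced yeast growth compared with vehicle-treated controls, using a strain engineered with a DNA damage repair defect.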
Regarding `CN(C)CC(CN(C)C)C(=O)/C=C/c1ccc(Cl)cc1Cl`, the growth inhibition was 97% (active). Take `c1ccc2c(c1)ccn2CCc1c[nH]c2ccccc12`: the growth inhibition is 98% (active). The figure for `Cc1ccccc1NC(=O)c1c(C)oc2c1C(=O)c1ccccc1C2=O` is 55% (inactive). Regarding `CC(C)OC(=O)NNc1c(Cl)cc(Cl)cc1Cl`, the growth inhibition was 27% (inactive). In the case of `CCC(OC(C)=O)C1CC(C(C)C)CCC1C` (stereo not drawn), the growth inhibition is 83% (active). With `O=S(=O)(c1cccc(C(F)(F)F)c1)N1c2ccccc2-n2cccc2C1c1cccnc1` (stereo not drawn), the growth inhibition is 89% (active). On to `c1ccc(-c2cc(C3CO3)c3ccccc3n2)cc1` (stereo not drawn), for which the growth inhibition was 97% (active).

As to `COc1ccc(/C=C2\SC(=S)N(/C=C3\C(=O)N(c4ccccc4)N=C3C)C2=O)cc1OC`, the growth inhibition is 74% (active).

`CC1=CC(=C(c2ccc(N)c(C)c2)c2ccc(N)c(C)c2)C=CC1=N`: the growth inhibition is 96% (active). `CC1C(c2ccccc2)SC(=N)N1C` (stereo not drawn): the growth inhibition is -4% (inactive). With `CC(/C=C/c1ccc([N+](=O)[O-])o1)=N/N1CC(CN2CCOCC2)OC1=O` (stereo not drawn), the growth inhibition is 98% (active).

As for `C=CC(C)(C)N1C(=O)C(C(C)=O)=C(O)C1Cc1c[nH]c2ccccc12` (stereo not drawn), the growth inhibition was 66% (inactive).

In the case of `O=C1c2cccc3cccc(c23)C(=O)N1CCNCCN1C(=O)c2cccc3cccc(c23)C1=O`, the growth inhibition was 6% (inactive). As for `Cc1ccc([N+](=O)[O-])c2c(NCCC[N+](C)(C)[O-])c3ccccc3nc12`, the growth inhibition was 94% (active).

On to `COC(=O)C(Cc1c[nH]c2ccccc12)N1CN(C)c2ccccc2C1=O` (stereo not drawn), for which the growth inhibition is 99% (active). As to `O=C(/N=N/C(=O)Oc1ccccc1)Oc1ccccc1`, the growth inhibition was 45% (inactive). Take `COc1cc([C@@H]2c3cc4c(cc3[C@@H](NC(=O)NO)[C@H]3COC(=O)[C@H]23)OCO4)cc(OC)c1O`: the growth inhibition is 8% (inactive).

On to `CC1(C)CC(=O)C(/C=N/c2nc(-c3ccc(Br)cc3)cs2)=C(O)C1`, for which the growth inhibition was 97% (active). The figure for `CCOC(=O)/C(=C/c1cccc(Cl)c1)N(CC)CC` is 95% (active). In the case of `CC(C)OC(=O)NNc1cccc(Cl)c1`, the growth inhibition is 98% (active). The figure for `CCC(=O)C1=C(O)c2cc(OC)ccc2CC1C(=O)OC` (stereo not drawn) is 21% (inactive). The value for `O=S(=O)(NC1CCCC(c2ccccc2)C1)c1ccccc1` (stereo not drawn) was 93% (active); that for `COc1ccc2nc3cccc([N+](=O)[O-])c3c(NCCCCCC(=O)O)c2c1` was 98% (active). The value for `CCO/C=C1\SC(=S)N(c2ccc(OCC)cc2)C1=O` was 18% (inactive); that for `COC(=O)c1ccccc1N=NNc1cccc(SC)c1` was 89% (active); that for `CC1=NN(C(=O)c2ccccc2O)C(=O)/C1=C/c1ccco1` was 94% (active).

`COc1ccccc1NC(=O)c1ccc(Cl)cc1`: the growth inhibition is 2% (inactive).

Consider `CC(C)=CCC/C(C)=C/CN1C(=O)C=CC1=O`, for which the growth inhibition is 99% (active). On to `O=C1CSC(c2ccccc2)N1c1ccc(-c2ccc(-n3c(-c4ccccc4)nc4ccccc4c3=O)cc2)cc1` (stereo not drawn), for which the growth inhibition was 20% (inactive). The figure for `N#CC1OB(O)c2ccccc21` (stereo not drawn) is 6% (inactive).

Consider `O=C(NCCNCCNC(=O)c1cc(-c2ccccc2)nc2ccccc12)c1cc(-c2ccccc2)nc2ccccc12`, for which the growth inhibition was -1% (inactive). The value for `Brc1ccc(B2Nc3ccccc3N2)cc1` was 36% (inactive). Turning to `CCOP(=O)(OCC)/C(C#N)=C/c1cccc(Oc2ccccc2)c1`, the growth inhibition was 97% (active).
